The source of these data is PubChem BioAssay AID434970 (Sanford-Burnham Center for Chemical Genomics, 2010).

Each structure is given as a SMILES string. The campaign covered roughly 11,000 compounds. About 310 (2.8%) were called active. This is one part of a sample in which actives are shown more often than they occur. Rule as the data show it: active = activity change below about -85%; inactive = the rest.

The test system of this experiment is intestinal alkaline phosphatase [Mus musculus]. The experiment in a line: mouse intestinal phosphatase enzyme activation – biochemical, luminescence, single concentration, confirmation (AID 434970). The note with it: purified mouse IAP, CDP-Star luminescence, 30 min, at 10 µM; activation factor: measured here: IAP activation factor, stronger effect = higher value; activity change, negative = activation: stronger effect = lower value.
For the molecule `CC(NC(=O)c1ccco1)c1ccc2c(c1)OCCO2` (stereo unspecified), the activation factor was determined as 0.968 and the activity change, negative = activation is 3.25% (inactive).
For `Cc1ccc(C)c(CN2CCC(CNC(=O)Nc3ccc(Br)cc3F)CC2)c1`, in that order: 1.55 and -54.9% (inactive).
For `COCCn1c(SCC(=O)Nc2nc3ccccc3s2)nnc1-c1ccoc1C` the same measures were 0.944 and 5.6% (inactive).
As to `COc1ccc(OC)c(NC(=O)C(=O)/C=C(\O)c2cc(OC)ccc2OC)c1`, the activation factor was determined as 0.905 and the activity change, negative = activation is 9.55% (inactive).
For `O=C(O)CCN1C(=O)NC2(CCCC2)C1=O`, the activation factor was 1.15 and the activity change, negative = activation is -15.3% (inactive).
For `CCOC(=O)CCc1c(C)c(C#N)c2nc3ccccc3n2c1-n1cnc2ccccc21`, in that order: 1.02 and -1.8% (inactive).
For `Clc1ccc(-n2nnnc2-c2cnc(-c3ccncc3)nc2-c2cccs2)cc1`, in that order: 0.877 and 12.4% (inactive).
As to `CC(C)c1ccc(NC(=O)C(c2ccccc2)N2CC(=O)Nc3ccccc32)cc1` (stereo unspecified), the activation factor amounted to 1.24 and the activity change, negative = activation is -23.8% (inactive).
For `O=C(Nc1ccccc1-c1ccccc1)NC1CC2CCCC(C1)N2CCc1ccccc1` (stereo unspecified) the same measures were 1.76 and -76.2% (inactive).
For `Cc1cccc(N2O[C@H]3C=CC2CCCC3)n1`, the activation factor stood at 1.02 and the activity change, negative = activation was -2.2% (inactive).
For `COc1cc(NC(=S)NCCC(c2ccccc2)c2ccccc2)cc(OC)c1` the same measures were 3.28 and -228% (active).
For `CCOC(=O)C1=CN(Cc2ccco2)S(=O)(=O)N(CC)C1c1ccc(C(F)(F)F)cc1` (stereo unspecified) the same measures were 0.893 and 10.7% (inactive).
For `N#CCc1ccc(NC(=O)Nc2cccc(Cl)c2)cc1` the same measures were 1.88 and -87.6% (inactive).
`O=C(NCC1CCN(Cc2cccc(Cl)c2)CC1)Nc1ccccc1Cl`: the activation factor was 2.17 and the activity change, negative = activation is -118% (active).
For `C#CCOCCOCCOCCNc1nc(N2CCN(C(=O)CCCCCCCCCCNC(=O)[C@H]([C@@H](C)CC)n3cc(CCCCN=C(N)N)nn3)CC2)nc(N2CCN(C(=O)CCCCCCCCCCNC(=O)[C@H](CCCCN)n3cc(C[C@@H](C)CC)nn3)CC2)n1`, in that order: 8.58 and -758% (active).
As for `CCN(CC(=O)Nc1ccc2c(c1)OCO2)Cc1nc2ccccc2c(=O)[nH]1`, the activation factor came out at 1.23 and the activity change, negative = activation is -23.5% (inactive).
For `Cn1ncc(C#N)c1/N=C/N1CCOCC1`, in that order: 1.05 and -4.75% (inactive).
For `O=C1CN(c2ccccc2F)C(=O)CN1c1ccccc1F` the same measures were 1.01 and -1.1% (inactive).
For `CCC(NC(=O)Nc1cc(OC)c(OC)c(OC)c1)(C(F)(F)F)C(F)(F)F`, the activation factor came to 1.8 and the activity change, negative = activation is -80.2% (inactive).
For `COc1cccc(NC(=O)CC2COc3ccccc3O2)c1` (stereo unspecified), the activation factor is 1.15 and the activity change, negative = activation is -15% (inactive).
For `CC(C)CC(c1nnnn1Cc1cccs1)N1CCN(c2nc3ccccc3s2)CC1` (stereo unspecified), in that order: 0.985 and 1.5% (inactive).
As to `CCn1cc(CN2CCC(C(=O)Nc3cccc(-c4cccc(F)c4)c3)CC2)cn1`, the activation factor is 2.66 and the activity change, negative = activation is -166% (active).
Consider `O=S(=O)(NCc1cccs1)c1cccc(S(=O)(=O)N2CCCCC2)c1`, for which the activation factor was found to be 0.903 and the activity change, negative = activation is 9.65% (inactive).
For `COc1ccc(CNC(=O)C[C@H]2C[C@H](C(=O)N3CCOCC3)[C@@]3(CCC4CCCC4)c4[nH]c5cc(CCC(=O)N(C)C)ccc5c4CCN3C2=O)cc1OC`, in that order: 1.07 and -6.85% (inactive).
For `Cc1ccc(NC(=O)C2CC(=O)Nc3nc4ccccc4n32)c(C)c1` (stereo unspecified) the same measures were 2.57 and -157% (active).
With `CC(C)n1cc(CN2CCC(C(=O)Nc3cccc(-c4cccc(Cl)c4)c3)CC2)cn1`, the activation factor was found to be 3.97 and the activity change, negative = activation was -297% (active).
For `CC1CCCN(C(C(=O)Nc2ccc(C(C)C)cc2)c2ccc3c(c2)OCO3)C1` (stereo unspecified), in that order: 1.73 and -73.3% (inactive).
As to `Cc1ccc(NC(=O)C2CC(=O)NC(N3CCc4ccccc43)=N2)cc1` (stereo unspecified), the activation factor worked out at 0.947 and the activity change, negative = activation was 5.35% (inactive).
`O=C(N/N=C/c1ccc([N+](=O)[O-])o1)c1ccccc1NS(=O)(=O)c1cccs1`: the activation factor came out at 0.375 and the activity change, negative = activation was 62.5% (inactive).
`O=C(Nc1cccc(Cl)c1)NC1CCN(C2CCCCC2)C1` (stereo unspecified): the activation factor was 1.85 and the activity change, negative = activation was -84.9% (inactive).
For `CCCCNS(=O)(=O)CCNCCc1ccccc1`, in that order: 1.1 and -10.1% (inactive).
`COc1cc(OC)cc(C(=O)Nc2c(F)cccc2F)c1`: the activation factor came to 1.02 and the activity change, negative = activation was -1.9% (inactive).
As to `Cc1ccc2c(c1)nnn2C1CCN(S(C)(=O)=O)CC1`, the activation factor stood at 0.904 and the activity change, negative = activation was 9.55% (inactive).
As for `O=C(Nc1ccc(F)cc1)Nc1cccc(Br)c1`, the activation factor stood at 1.74 and the activity change, negative = activation was -73.8% (inactive).
Regarding `O=C(Nc1nccs1)C1CC2CCC1C2` (stereo unspecified), the activation factor turned out to be 1.01 and the activity change, negative = activation is -0.6% (inactive).
For `COc1ccc(CNc2ncnc3c2[nH]c2ccccc23)cc1`, in that order: 2.71 and -171% (active).
Turning to `CC(C)NC(=O)c1ccc(CNC(=O)OCC(F)(F)F)cc1`, the activation factor was determined as 1.05 and the activity change, negative = activation is -5.05% (inactive).
With `Cc1cc(=O)c2cc(Br)ccc2[nH]1`, the activation factor came to 0.944 and the activity change, negative = activation was 5.65% (inactive).
